Reference: PubChem BioAssay (NCATS)
Results filed as inconclusive are left out. Active and inactive are the calls of the source. The call rests on the fitted dose curve.

How the values were obtained:
[1] = Primary qHTS for inhibitors of SARS-S pseudo-typed particle cell entry (AID 1479145); conditions: SARS-S pseudotyped particle cell entry, luciferase reporter; series mostly up to 57.1 µM; further: nearly all actives have a fitted effect of over 45% in size
[2] = Primary qHTS for Huh7 cytotoxicity: counterscreen for inhibitors of MERS-S pseudotyped particle cell entry (AID 1479147); conditions: cell viability read-out; series mostly up to 57.1 µM
[3] = Primary qHTS for inhibitors of MERS-S pseudo-typed particle cell entry (AID 1479149); conditions: MERS-S pseudotyped particle entry, luciferase; series mostly up to 57.1 µM; further: nearly all actives have a fitted effect of over 60% in size
[4] = Primary qHTS for Vero E6 cytotoxicity: counterscreen for inhibitors of SARS-S pseudo-typed particle cell entry (AID 1479150); conditions: cell viability; series mostly up to 57.1 µM
On the % scale 0 is the no-effect control and ±100 the full control effect.

NC(=O)N1c2ccccc2C=Cc2ccccc21
inactive: Potency [1] | Potency [2] | Potency [3] | Potency [4]

CC1CC(OC(=O)c2ccccc2O)CC(C)(C)C1 (stereo unspecified)
inactive: Potency [1] | Potency [2] | Potency [3] | Potency [4]

O=C(O)CCCCC(=O)O
inactive: Potency [1] | Potency [2] | Potency [3] | Potency [4]

O=C(CS(=O)Cc1ccco1)NC/C=C\COc1cc(CN2CCCCC2)ccn1 (stereo unspecified)
inactive: Potency [1] | Potency [2] | Potency [3] | Potency [4]

COC(=O)/C=C\C(=O)OC
inactive: Potency [1] | Potency [2] | Potency [3] | Potency [4]

CC(C)(C(=O)c1cccnc1)c1cccnc1
inactive: Potency [1] | Potency [2] | Potency [3] | Potency [4]

C[C@H](CS)C(=O)N1CCC[C@H]1C(=O)O
inactive: Potency [1] | Potency [2] | Potency [3] | Potency [4]

O=C1CC[C@H](C(=O)N2CCCCC2)N1
inactive: Potency [1] | Potency [2] | Potency [3] | Potency [4]

CCn1cc(C(=O)O)c(=O)c2cnc(N3CCCC3)nc21
inactive: activity change, negative = inhibition [1] -4.52% [at 11.4 µM] | outcome [2] inactive [at 11.4 µM] | outcome [3] inactive [at 11.4 µM] | outcome [4] inactive [at 11.4 µM]

CCCCC(O)/C=C(C)/C=C/C=C/C(=O)N1CCCC1=O (stereo unspecified)
inactive: Potency [1] | Potency [2] | Potency [3] | Potency [4]

CCC1=C(C)CN(C(=O)NCCc2ccc(S(=O)(=O)NC(=O)NC3CCC(C)CC3)cc2)C1=O (stereo unspecified)
inactive: Potency [1] | Potency [2] | Potency [3] | Potency [4]

CCCCOC(=O)c1ccc(O)cc1
inactive: Potency [1] | Potency [2] | Potency [3] | Potency [4]

O=C1c2ccccc2C(=O)c2c1ccc(O)c2O
inactive: Potency [1] | Potency [2] | Potency [3] | Potency [4]

Cn1nnc2c(C(N)=O)ncn2c1=O
inactive: Potency [1] | Potency [2] | Potency [3] | Potency [4]

O=c1[nH]c(=O)n([C@H]2C[C@H](O)[C@@H](CO)O2)cc1I
inactive: Potency [1] | Potency [2] | Potency [3] | Potency [4]

CCOC(=O)NNc1ccc(N(CC)CC(C)O)nn1 (stereo unspecified)
inactive: Potency [1] | Potency [2] | Potency [3] | Potency [4]

Cc1ncc([N+](=O)[O-])n1CC(C)O (stereo unspecified)
inactive: Potency [1] | Potency [2] | Potency [3] | Potency [4]

CCOC(=O)c1ccc(O)cc1
inactive: Potency [1] | Potency [2] | Potency [3] | Potency [4]

C[C@@H](CN1CC(=O)NC(=O)C1)N1CC(=O)NC(=O)C1
inactive: Potency [1] | Potency [2] | Potency [3] | Potency [4]

Nc1ncnc2c1ncn2[C@@H]1O[C@H](CO)[C@@H](O)[C@H]1O
inactive: Potency [1] | Potency [2] | Potency [3] | Potency [4]

NS(=O)(=O)c1cc2c(cc1C(F)(F)F)NC(Cc1ccccc1)NS2(=O)=O (stereo unspecified)
inactive: Potency [1] | Potency [2] | Potency [3] | Potency [4]

O=C(O)c1cc(O)c(O)c(O)c1
inactive: Potency [1] | Potency [2] | Potency [3] | Potency [4]

COc1cccc(OC)c1C(=O)N[C@@H]1C(=O)N2[C@@H]1SC(C)(C)[C@@H]2C(=O)O
inactive: Potency [1] | Potency [2] | Potency [3] | Potency [4]

CO[C@@]1(NC(=O)C2SC(=C(C(N)=O)C(=O)O)S2)C(=O)N2C(C(=O)O)=C(CSc3nnnn3C)CS[C@@H]21 (stereo partly specified)
inactive: Potency [1] | Potency [2] | Potency [3] | Potency [4]

NS(=O)(=O)c1cc(C(=O)O)cc(N2CCCC2)c1Oc1ccccc1
inactive: Potency [1] | Potency [2] | Potency [3] | Potency [4]

CCN1CCN(C(=O)N[C@@H](C(=O)N[C@@H]2C(=O)N3[C@@H]2SC(C)(C)[C@H]3C(=O)O)c2ccccc2)C(=O)C1=O
inactive: Potency [1] | Potency [2] | Potency [3] | Potency [4]

CCCCCCCC(=O)OCC(COC(=O)CCCCCCC)OC(=O)CCCCCCC
inactive: Potency [1] | Potency [2] | Potency [3] | Potency [4]

CCN(Cc1ccncc1)C(=O)C(CO)c1ccccc1 (stereo unspecified)
inactive: Potency [1] | Potency [2] | Potency [3] | Potency [4]

CC[C@H](C)[C@H](N)C(=O)O
inactive: Potency [1] | Potency [2] | Potency [3] | Potency [4]

CC(C)(C)C(=O)Oc1ccc(S(=O)(=O)Nc2ccccc2C(=O)NCC(=O)O)cc1
inactive: Potency [1] | Potency [2] | Potency [3] | Potency [4]

Cc1cc(O)cc(C)c1Cl
inactive: Potency [1] | Potency [2] | Potency [3] | Potency [4]

CC(C)(CO)[C@@H](O)C(=O)NCCCO
inactive: Potency [1] | Potency [2] | Potency [3] | Potency [4]

Cc1ccccc1N1CCN(CCc2nnc3n2CCCC3)CC1
inactive: Potency [1] | Potency [2] | Potency [3] | Potency [4]

CN1[C@@H]2CC(OC(=O)[C@H](CO)c3ccccc3)C[C@H]1[C@@H]1O[C@@H]12 (stereo partly specified)
inactive: Potency [1] | Potency [2] | Potency [3] | Potency [4]

N#Cc1ccc(C(c2ccc(C#N)cc2)n2cncn2)cc1
inactive: Potency [1] | Potency [2] | Potency [3] | Potency [4]

C[C@]12CCC(=O)C=C1CC[C@H]1[C@@H]3CC[C@](O)(C(=O)CO)[C@@]3(C)C[C@H](O)[C@@]12F
inactive: Potency [1] | Potency [2] | Potency [3] | Potency [4]

CC(C)Cc1ccc(C(C)C(=O)O)cc1 (stereo unspecified)
inactive: Potency [1] | Potency [2] | Potency [3] | Potency [4]

Cc1c(I)c(=O)n(-c2ccccc2)n1C
inactive: Potency [1] | Potency [2] | Potency [3] | Potency [4]

OCCc1ccccc1
inactive: Potency [1] | Potency [2] | Potency [3] | Potency [4]

OC[C@H]1O[C@H](O[C@]2(CCl)O[C@H](CCl)[C@@H](O)[C@@H]2O)[C@H](O)[C@@H](O)[C@H]1Cl
inactive: Potency [1] | Potency [2] | Potency [3] | Potency [4]

O=C(Oc1ccccc1C(=O)O)c1ccccc1O
inactive: Potency [1] | Potency [2] | Potency [3] | Potency [4]

CC(=O)OCC(COC(C)=O)OC(C)=O
inactive: Potency [1] | Potency [2] | Potency [3] | Potency [4]

CC1(C)O[C@@H]2C[C@H]3[C@@H]4CCC5=CC(=O)C=C[C@]5(C)[C@@]4(F)[C@@H](O)C[C@]3(C)[C@]2(C(=O)CO)O1
inactive: Potency [1] | Potency [2] | Potency [3] | Potency [4]

O=C(O)COc1nn(Cc2ccccc2)c2ccccc12
inactive: Potency [1] | Potency [2] | Potency [3] | Potency [4]
